Hit rate of the full screen: of about 5,500 compounds, about 2,000 (36%) were called active. Roughly 18% stayed inconclusive and do not appear here. Rule as the data show it: active = normalized growth mostly below about 0.91 (no sharp cut-off); inconclusive = no clear call, values can overlap the other calls; inactive = mostly above about 0.92. The list shows a part of the results.
Assay: chemical genetic growth profiling, strain panel (AID 1159580);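 also: tested at 20 µM; growth read once vehicle control cultures reached saturation at 30 °C; 1 = growth at the plate median or of vehicle wells; lower values mean less growth of the strain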
Details: growth OD

Measured: normalized growth

COc1cc(/C=C/C(=O)O)cc(OC)c1OC
inactive: S. cerevisiae deletion strains, locus YJR043C, strain POL32, stronger effect = lower value 0.999 | S. cerevisiae deletion strains, locus YJR066W, strain TOR1, stronger effect = lower value 1.02 | S. cerevisiae deletion strains, locus YKL009W, strain mrt4, stronger effect = lower value 1.03 | S. cerevisiae deletion strains, locus YKL068W, stronger effect = lower value 1.02 | S. cerevisiae deletion strains, locus YKL085W, strain MDH1 (second series), stronger effect = lower value 1.01 | S. cerevisiae deletion strains, locus YKL085W, strain MDH1, stronger effect = lower value 1.01 | S. cerevisiae deletion strains, locus YKL160W, strain elf1, stronger effect = lower value 0.985 | S. cerevisiae deletion strains, locus YKR001C, strain vps1, stronger effect = lower value 1 | S. cerevisiae deletion strains, locus YKR026C, strain gcn3, stronger effect = lower value 0.985 | S. cerevisiae deletion strains, locus YKR091W, strain srl3, stronger effect = lower value 0.98 | S. cerevisiae deletion strains, locus YLL001W, strain dnm1, stronger effect = lower value 0.969 | S. cerevisiae deletion strains, locus YLL026W, stronger effect = lower value 0.995 | S. cerevisiae deletion strains, locus YLL041C, strain sdh2, stronger effect = lower value 0.999 | S. cerevisiae deletion strains, locus YLR027C, strain aat2, stronger effect = lower value 0.998 | S. cerevisiae deletion strains, locus YLR039C, strain RIC1, stronger effect = lower value 1.04 | S. cerevisiae deletion strains, locus YLR058C, strain SHM2, stronger effect = lower value 1.02 | S. cerevisiae deletion strains, locus YLR102C, strain apc9, stronger effect = lower value 1.02 | S. cerevisiae deletion strains, locus YLR113W, strain HOG1, stronger effect = lower value 1.03 | S. cerevisiae deletion strains, locus YLR221C, strain rsa3, stronger effect = lower value 1 | S. cerevisiae deletion strains, locus YLR258W, strain gsy2, stronger effect = lower value 0.993 | S. cerevisiae deletion strains, locus YLR262C, strain YPT6 (second series), stronger effect = lower value 0.994 | S. cerevisiae deletion strains, locus YLR262C, strain YPT6, stronger effect = lower value 1.01 | S. cerevisiae deletion strains, locus YLR268W, strain sec22, stronger effect = lower value 1.02 | S. cerevisiae deletion strains, locus YLR320W, strain mms22, stronger effect = lower value 0.995 | S. cerevisiae deletion strains, locus YLR330W, strain CHS5, stronger effect = lower value 1.01 | S. cerevisiae deletion strains, locus YLR342W, strain FKS1 (second series), stronger effect = lower value 0.999 | S. cerevisiae deletion strains, locus YLR342W, strain FKS1, stronger effect = lower value 0.986 | S. cerevisiae deletion strains, locus YLR357W, strain rsc2, stronger effect = lower value 0.993 | S. cerevisiae deletion strains, locus YLR370C, strain arc18, stronger effect = lower value 0.992 | S. cerevisiae deletion strains, locus YLR371W, strain rom2, stronger effect = lower value 1.06 | S. cerevisiae deletion strains, locus YLR384C, strain iki3, stronger effect = lower value 0.986 | S. cerevisiae deletion strains, locus YLR418C, strain cdc73, stronger effect = lower value 0.975 | S. cerevisiae deletion strains, locus YML016C, strain PPZ1, stronger effect = lower value 1.01 | S. cerevisiae deletion strains, locus YML032C, strain rad52, stronger effect = lower value 1.03 | S. cerevisiae deletion strains, locus YML120C, strain ndi1, stronger effect = lower value 1 | S. cerevisiae deletion strains, locus YML124C, strain tub3, stronger effect = lower value 1.02 | S. cerevisiae deletion strains, locus YMR058W, strain fet3, stronger effect = lower value 0.997 | S. cerevisiae deletion strains, locus YMR078C, strain ctf18, stronger effect = lower value 1.05 | S. cerevisiae deletion strains, locus YMR125W, strain sto1, stronger effect = lower value 0.965 | S. cerevisiae deletion strains, locus YMR129W, stronger effect = lower value 0.996 | S. cerevisiae deletion strains, locus YMR205C, strain PFK2, stronger effect = lower value 0.984 | S. cerevisiae deletion strains, locus YMR223W, strain ubp8, stronger effect = lower value 1.04 | S. cerevisiae deletion strains, locus YMR231W, strain pep5, stronger effect = lower value 0.981 | S. cerevisiae deletion strains, locus YMR263W, strain SAP30, stronger effect = lower value 1.01 | S. cerevisiae deletion strains, locus YMR307W, strain GAS1, stronger effect = lower value 1.04 | S. cerevisiae deletion strains, locus YNL067W, strain RPL9B, stronger effect = lower value 1.01 | S. cerevisiae deletion strains, locus YNL071W, strain lat1, stronger effect = lower value 0.991 | S. cerevisiae deletion strains, locus YNL183C, strain NPR1, stronger effect = lower value 1.03 | S. cerevisiae deletion strains, locus YNL209W, strain ssb2, stronger effect = lower value 0.996 | S. cerevisiae deletion strains, locus YNL233W, strain BNI4, stronger effect = lower value 0.999 | S. cerevisiae deletion strains, locus YNL248C, strain rpa49, stronger effect = lower value 1 | S. cerevisiae deletion strains, locus YNL250W, strain rad50, stronger effect = lower value 1.02 | S. cerevisiae deletion strains, locus YNL271C, strain bni1, stronger effect = lower value 1.02 | S. cerevisiae deletion strains, locus YNL298W, strain CLA4, stronger effect = lower value 1.03 | S. cerevisiae deletion strains, locus YNL307C, strain MCK1, stronger effect = lower value 1.02 | S. cerevisiae deletion strains, locus YNL322C, strain KRE1 (second series), stronger effect = lower value 0.99 | S. cerevisiae deletion strains, locus YNL322C, strain KRE1, stronger effect = lower value 1.01 | S. cerevisiae deletion strains, locus YNR049C, strain mso1, stronger effect = lower value 0.988 | S. cerevisiae deletion strains, locus YNR052C, strain pop2, stronger effect = lower value 1.01 | S. cerevisiae deletion strains, locus YOL006C, strain TOP1, stronger effect = lower value 1.04 | S. cerevisiae deletion strains, locus YOL012C, strain htz1 1.26 | S. cerevisiae deletion strains, locus YOL147C, strain pex11, stronger effect = lower value 1.02 | S. cerevisiae deletion strains, locus YOR001W, strain rrp6, stronger effect = lower value 1.03 | S. cerevisiae deletion strains, locus YOR061W, strain CKA2, stronger effect = lower value 1.02 | S. cerevisiae deletion strains, locus YOR069W, strain VPS5, stronger effect = lower value 1.01 | S. cerevisiae deletion strains, locus YOR070C, strain gyp1, stronger effect = lower value 0.991 | S. cerevisiae deletion strains, locus YOR080W, strain dia2, stronger effect = lower value 0.983 | S. cerevisiae deletion strains, locus YOR083W, strain WHI5, stronger effect = lower value 0.972 | S. cerevisiae deletion strains, locus YOR106W, strain vam3, stronger effect = lower value 0.961 | S. cerevisiae deletion strains, locus YOR136W, strain idh2, stronger effect = lower value 1.01 | S. cerevisiae deletion strains, locus YOR144C, strain elg1, stronger effect = lower value 1.01 | S. cerevisiae deletion strains, locus YOR184W, strain ser1, stronger effect = lower value 1.04 | S. cerevisiae deletion strains, locus YOR231W, strain MKK1, stronger effect = lower value 1.06 | S. cerevisiae deletion strains, locus YOR265W, strain rbl2, stronger effect = lower value 0.983 | S. cerevisiae deletion strains, locus YOR270C, strain vph1, stronger effect = lower value 0.998 | S. cerevisiae deletion strains, locus YOR290C, strain snf2, stronger effect = lower value 0.954 | S. cerevisiae deletion strains, locus YOR316C, strain cot1, stronger effect = lower value 1.02 | S. cerevisiae deletion strains, locus YPL051W, strain arl3, stronger effect = lower value 1 | S. cerevisiae deletion strains, locus YPL078C, strain atp4, stronger effect = lower value 0.987 | S. cerevisiae deletion strains, locus YPL106C, strain sse1, stronger effect = lower value 0.972 | S. cerevisiae deletion strains, locus YPL240C, strain hsp82, stronger effect = lower value 0.989 | S. cerevisiae deletion strains, locus YPL256C, strain CLN2, stronger effect = lower value 0.999 | S. cerevisiae deletion strains, locus YPR119W, strain clb2, stronger effect = lower value 1.03 | S. cerevisiae deletion strains, locus YPR141C, strain kar3, stronger effect = lower value 1.03 | S. cerevisiae deletion strains, locus YPR163C, strain tif3, stronger effect = lower value 1.03 | S. cerevisiae deletion strains, locus YPR167C, strain met16, stronger effect = lower value 1.02 | S. cerevisiae deletion strains, strain wtn01, stronger effect = lower value 1.01 | S. cerevisiae strains, strain wild type, stronger effect = lower value 1.01

Source: PubChem BioAssay AID1159580 (chemical genetic matrix, 2015)
